Assay outcomes: PubChem, National Center for Advancing Translational Sciences (NCATS)
SMN2 splice enh: qHTS Assay for Enhancers of SMN2 Splice Variant Expression | AID 1458, 2008 | Potency, µM (series often up to 46.1 µM), for inactives: at the top dose activity change, positive = activation, usual class: activators | hit rate 2.8% among 210,000 | HEK293 SMN2-luciferase splicing reporter, luminescence, 30-36 h; also: % of control where 0% means no effect; nearly all actives have a fitted effect of over 55% in size
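HEK293 cells carry an SMN2 minigene-luciferase reporter in which exon 7 inclusion puts luciferase in frame. Cells were seeded at 2000 cells/well, attached for 10-12 hours, then exposed to compounds for 30-36 hours at 37C before ONE-Glo luminescence.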
ELG1 genotoxic: qHTS screen for small molecules that induce genotoxicity in human embryonic kidney (HEK293T) cells expressing luciferase-tagged ELG1. HEK293T ELG1-luciferase reporter, luminescence, 16 h. Potency, µM (top dose mostly 46 µM), inactives show top-dose activity change, positive = activation, usual class: activators. hit rate 1.3% among 330,000; also: % of control where 0% means no effect; nearly all actives have a fitted effect of over 60% in size
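HEK293T cells expressing luciferase-tagged ELG1 were treated with compound or DMSO for 16 hr at 37°C. Luciferase activity was then read after 30 min with ONE-Glo at room temperature; rising signal flags genetic stress.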
FLuc modulator: qHTS profiling assay for firefly luciferase inhibitor/activator using purifed enzyme and Km concentrations of substrates (counterscreen for miR-21 project). Luciferin 4-monooxygenase (Photinus pyralis), P08659. AID 588342, 2011. hit rate 6.9% among 360,000. Potency, µM (titrated, usually from 57.5 µM), for the others: top-dose activity change, negative = inhibition, usual class: inhibitors. purified FLuc, Km substrates, luminescence inhibition;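 also: plate controls were vehicle for no effect and reference inhibitor for full effect; nearly all actives have a fitted effect of over 55% in size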
Target sequence (P08659 whole entry, looked up): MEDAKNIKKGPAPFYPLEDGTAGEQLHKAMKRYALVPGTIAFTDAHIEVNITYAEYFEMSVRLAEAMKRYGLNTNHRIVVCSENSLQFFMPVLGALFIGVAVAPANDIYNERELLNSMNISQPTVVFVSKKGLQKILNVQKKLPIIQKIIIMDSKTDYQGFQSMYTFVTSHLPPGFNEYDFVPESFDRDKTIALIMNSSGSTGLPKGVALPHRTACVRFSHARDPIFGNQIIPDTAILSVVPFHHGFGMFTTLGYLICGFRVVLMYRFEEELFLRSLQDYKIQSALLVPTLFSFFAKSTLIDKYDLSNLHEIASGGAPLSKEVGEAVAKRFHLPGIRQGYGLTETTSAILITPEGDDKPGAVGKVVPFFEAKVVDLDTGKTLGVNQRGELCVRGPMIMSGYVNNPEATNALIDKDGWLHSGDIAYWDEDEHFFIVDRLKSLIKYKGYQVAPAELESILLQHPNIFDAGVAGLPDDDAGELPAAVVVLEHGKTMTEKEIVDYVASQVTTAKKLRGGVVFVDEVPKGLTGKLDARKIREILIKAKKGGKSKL
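Purified P. pyralis luciferase, 10 nM final, with Km-level 10 uM D-luciferin and 10 uM ATP in 50 mM Tris acetate pH 7.5, 10 mM Mg acetate, 0.01% Tween-20, 0.05% BSA; 6-point qHTS titration about 60 µM downward; luminescence read.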
ELG1 DNA repair: qHTS screen for small molecules that inhibit ELG1-dependent DNA repair in human embryonic kidney (HEK293T) cells expressing luciferase-tagged ELG1; Potency, µM (highest dose often 46.1 µM), for the others: at the highest dose activity change, negative = inhibition, most hits filed as inhibitors; HEK293T ELG1-luciferase reporter, luminescence, 16 h; DNA damage induced by 5-fluorouridine; hit rate 2.3% among 330,000; also: % is scaled to controls: 0 for no effect and ±100 for the full control effect; nearly all actives have a fitted effect of over 55% in size
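In this reporter screen, reduction of luminescence relative to DMSO vehicle indicated activity. Compounds and 5-fluorouridine were added together to 2,000 cells per well, incubated for 16 hr at 37 °C, then developed with ONE-Glo.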
NPC1 prom act: qHTS Assay for NPC1 Promoter Activators. Huh7 NPC1 promoter luciferase reporter, 24 h. Potency, µM (highest dose often 9.22 µM), for the others: at the top dose activation, usual class: activators. hit rate 2.4% among 320,000. AID 485313, 2010; also: % of control where 0% means no effect; nearly all actives have a fitted effect of over 60% in size
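Luminescence read-out of NPC1 promoter-driven luciferase in stably transfected Huh7 cells; compounds delivered in DMSO and left 24 h at 37C, 5% CO2, qHTS titration format.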
Rab9 promoter act: qHTS Assay for Rab9 Promoter Activators; Huh7 Rab9 promoter-luciferase reporter, luminescence, 24 h; Potency, µM (series often up to 9.22 µM), for the others: top-dose activation, negative = inhibition, actives largely listed as activators; hit rate 2.8% among 320,000; also: % of control where 0% means no effect; nearly all actives have a fitted effect of over 60% in size
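Huh7 reporter line, Rab9 promoter upstream of luciferase. Compound exposure 24 h at 37 °C in reduced-serum medium with 10% FBS. Read-out: luminescence.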
* = called active by the depositor. This is a sample that favours compounds with a hit; in the whole collection about 9.2% have one here. Calls follow the shape of the dose curve; as a rule, active = well fitted curve in the direction sought with a large enough effect; inconclusive = small, poorly fitted or top-dose-only effect, or another doubt; inactive = no such curve, though single readings can be large; an effect the other way counts as inactive or inconclusive. Potency is read from the fitted curve at half-maximal effect.

CC(C)OC(=O)c1cc2ccccc2oc1=O was read as SMN2 splice enh -1%, ELG1 genotoxic 0%, FLuc modulator -9%, ELG1 DNA repair 21%, NPC1 prom act -2% and Rab9 promoter act 0%.
`Cc1ccc(Cn2cccc(-c3nc4ccccc4s3)c2=O)cc1` gave SMN2 splice enh 7.1µM*, ELG1 genotoxic 6%, FLuc modulator 2.1µM*, ELG1 DNA repair inconclusive, NPC1 prom act 2.8µM* and Rab9 promoter act 2.2µM*.
O=C(c1ccc([N+](=O)[O-])cc1)N1CCN(c2ccc(Nc3ccccc3)nn2)CC1 was read as FLuc modulator 3%.
Screening O=C(CCCCn1c(=O)[nH]c2ccsc2c1=O)N1CCN(c2cccc(C(F)(F)F)c2)CC1 returned SMN2 splice enh -23% and FLuc modulator 3%.
COc1ccc(NC(=S)NC(=O)/C=C/c2ccccc2)cc1 was read as ELG1 genotoxic 0%, FLuc modulator 7%, ELG1 DNA repair 2%, NPC1 prom act 1% and Rab9 promoter act 11%.
For O=C(Nc1ccc(NC(=O)C2CC2)cn1)c1ccccc1Cl the results were SMN2 splice enh 25µM*, ELG1 genotoxic inconclusive, FLuc modulator inconclusive, ELG1 DNA repair inconclusive, NPC1 prom act 27% and Rab9 promoter act 28%.
Screening Cc1cccc(NC(=O)c2n[nH]c([N+](=O)[O-])c2Br)c1C returned SMN2 splice enh 10µM*, ELG1 genotoxic inconclusive, FLuc modulator 3.8µM*, ELG1 DNA repair inconclusive, NPC1 prom act 0.79µM* and Rab9 promoter act 1µM*.
COc1cccc(C(=O)N(C)C(C)c2nc3ccccc3s2)c1 (stereo not given) was read as ELG1 genotoxic -12%, FLuc modulator -1%, ELG1 DNA repair -7%, NPC1 prom act -1% and Rab9 promoter act 0%.
CCOc1ccc2nc(N3CCCC(C(=O)NCCc4ccc(SC)cc4)C3)sc2c1 (stereo not given) was read as SMN2 splice enh 20µM* and FLuc modulator -20%.
Cc1cc(N2CCOCC2)nc2ccc(NC(=O)CCC(=O)N3CCN(c4ccccc4F)CC3)cc12 was read as ELG1 genotoxic inconclusive, FLuc modulator 6µM*, ELG1 DNA repair inconclusive, NPC1 prom act inconclusive and Rab9 promoter act 4µM*.
`O=c1[nH]c2ccccc2nc1/C=C/c1ccc(F)cc1` gave ELG1 genotoxic 21%, FLuc modulator 2.4µM*, ELG1 DNA repair inconclusive, NPC1 prom act 3.2µM* and Rab9 promoter act 4µM*.
CCc1ccc(S(=O)(=O)c2cnc3ccc(OC)cc3c2N2CCCC(C)C2)cc1 (stereo not given) was read as SMN2 splice enh -21% and FLuc modulator -9%.
`COc1ccccc1/C=C/C(=O)c1ccc(Cl)cc1` gave SMN2 splice enh -19%, ELG1 genotoxic inconclusive, FLuc modulator 7.6µM*, ELG1 DNA repair inconclusive, NPC1 prom act inconclusive and Rab9 promoter act 13%.
For Cc1cc(-c2csc(Nc3ccccn3)n2)ccc1F the results were ELG1 genotoxic inconclusive, FLuc modulator 1.7µM*, ELG1 DNA repair inconclusive, NPC1 prom act 1.4µM* and Rab9 promoter act 1.6µM*.
`CCc1ccc(-n2nc(C)c3c(C(=O)Nc4cccc(C(F)(F)F)c4)cc(C)nc32)cc1` gave FLuc modulator 5%.
